Cruzain Triton: inhibitors of Trypanosoma cruzi cruzain with detergent. hit rate 0.43% among 200,000. AID 1478. purified cruzain, Z-FR-AMC fluorescence, 0.01% Triton. P25779. Potency, µM, without a hit: max response, negative = inhibition, most hits filed as inhibitors;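 note: plate controls were neutral wells for no effect and buffer without enzyme for full effect; nearly all actives have a fitted effect of over 40% in size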
Target sequence (P25779 123-467 limits assumed): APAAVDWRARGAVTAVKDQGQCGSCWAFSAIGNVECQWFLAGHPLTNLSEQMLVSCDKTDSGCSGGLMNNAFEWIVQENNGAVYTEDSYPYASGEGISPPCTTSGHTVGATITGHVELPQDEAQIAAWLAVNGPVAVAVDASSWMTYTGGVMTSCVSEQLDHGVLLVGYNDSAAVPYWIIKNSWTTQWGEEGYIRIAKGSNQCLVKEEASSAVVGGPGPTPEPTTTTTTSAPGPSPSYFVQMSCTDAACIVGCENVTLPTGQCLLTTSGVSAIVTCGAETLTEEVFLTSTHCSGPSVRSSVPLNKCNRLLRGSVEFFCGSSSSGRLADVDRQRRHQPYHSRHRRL
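15 min RT preincubation of 1.5 nM cruzain with compound, then 2 uM Z-FR-AMC added; kinetic AMC fluorescence, 60 s delta. Triton X-100 0.01%, pH 5.5.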
Cruzain inh noDet: blocks cruzain activity in detergent-free assay | Potency, µM, for inactives: max response, negative = inhibition, actives largely listed as inhibitors | AID 1476 | hit rate 2.3% among 200,000 | P25779 | purified cruzain, Z-FR-AMC fluorescence, no detergent;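 note: plate controls were enzyme without inhibitor for no effect and buffer without enzyme for full effect; nearly all actives have a fitted effect of over 40% in size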
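Purified cruzain at 1.5 nM, pre-incubated 15 min with compound at room temperature in 100 mM sodium acetate pH 5.5, 5 mM DTT, 0.00005% Triton X-100. Reaction started with 2 uM Z-FR-AMC; AMC fluorescence increase over 60 s gives rate.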
An asterisk follows results filed as active; ? = inconclusive. In the library only some 2.4% were active in any assay of this set; here they are far more common. Calls come from the whole dose curve; as a rule, active = well fitted curve in the direction sought with a large enough effect; inconclusive = small, poorly fitted or top-dose-only effect, or another doubt; inactive = no such curve, though single readings can be large; an effect the other way counts as inactive or inconclusive. Potency is the fitted concentration of half-maximal effect.

SMILES | Cruzain Triton | Cruzain inh noDet
COc1cccc(CS(=O)(=O)c2nnnn2-c2ccc(F)cc2Br)c1 | 2% | 0%
C=CCCC(=O)Nc1nc(C)c(-c2csc(Nc3ccc(Cl)cc3Cl)n2)s1 | -1% | ?
O=C(CSc1ccc2ccccc2c1Br)Nc1cccc(S(=O)(=O)NC2=NCCCCC2)c1 | -5% | 20µM*
CNc1nnc(-c2cc3cc(Cl)ccc3oc2=O)s1 | -4% | 2%
Cc1ccc(C(=O)COC(=O)CNC(=O)C(c2ccccc2)c2ccccc2)cc1[N+](=O)[O-] | -27% | -25%
O=C(O)CCCC/C=C\C[C@@H](O)/C=C/C=C/C=C\[C@@H](O)CCCC(=O)O | 13µM* | 4µM*
CC(C)c1ccc(NS(=O)(=O)c2ccc3[nH]cc(C(=O)NCCc4ccccc4)c(=O)c3c2)cc1 | 1% | 7%
Cc1ccc(C(=O)Nc2ccc(N3CCN(S(C)(=O)=O)CC3)cc2)cc1 | 5% | 16µM*
CCCCN(C)CCNC(=O)c1ccc2c(c1)NC(=O)CN2 | 0% | -1%
Cc1cccc(S(=O)(=O)N2CN(Cc3ccco3)c3nc4ccccc4nc32)c1 | -8% | 25µM*
O=C(Nc1nc(-c2cc3ccccc3oc2=O)cs1)c1ccco1 | -7% | -5%
COc1ccc(-n2nc(C(=O)NCc3ccc(F)cc3Cl)c3c4ccccc4n(C)c3c2=O)cc1Cl | 0% | -2%
COC(=O)c1cc(-c2ccccc2)sc1NC(=O)CN1C(=O)c2ccccc2C1=O | -3% | 25µM*
COc1cc(CN(C(=O)c2ccc(C)cc2)c2ccccn2)cc(OC)c1OC | -3% | 9%
Cc1ccc(CNc2nc(N)c([N+](=O)[O-])c(Nc3ccc(F)cc3)n2)cc1 | 0% | 16µM*
O=C(c1ccccc1)N1CCn2c(nc3ccccc32)C1 | 0% | -8%
COc1ccc(C)cc1NC(=O)Nc1nnc(N2CCCCC2)s1 | -7% | ?
O=C(CSc1ccc(Cl)cc1)Nc1ccc(N2CCN(C(=O)c3ccco3)CC2)cc1 | -1% | -10%
Cc1ccc(NC(=O)CSc2nccn2C2CCCC2)cc1 | 1% | -4%
CC(/C=C/c1ccc(OCc2ccccc2)cc1)=N\O | -3% | ?
CCC(=O)Nc1ccc2nc(SCc3ccccc3)sc2c1 | -10% | 5%
Cc1cccc(Nc2nnc(SCC(=O)NC(=O)Nc3ccc4c(c3)OCCO4)s2)c1 | -2% | 16µM*
CSc1cccc(NC(=O)c2cnn(-c3ccc(F)cc3)c2-n2cccc2)c1 | -8% | -14%
Cc1cccc(C)c1OCC(=O)N/N=C/c1ccncc1 | 2% | 11%
Cc1nn(-c2ccccc2)c(N2CCCC2)c1/C=N/n1cnc2scc(-c3ccccc3)c2c1=O | -1% | -3%
SMILES | Cruzain Triton | Cruzain inh noDet
CN(C)c1ccc(/C=N/c2cc(-c3ccccc3)nn2-c2ccccc2)cc1 | -5% | 20µM*
Cc1cc(C(=O)Cn2nc(C(=O)O)c3ccccc3c2=O)c(C)n1-c1ccc(F)cc1 | -9% | 25µM*
COc1ccccc1Nc1nc(-c2sc(NC(=O)c3ccco3)nc2C)cs1 | -6% | ?
CCn1c(C(=O)NCc2ccccc2Br)cc2oc3ccccc3c21 | -7% | ?
COc1ccc(/C=C(\C#N)C(=O)Nc2cc(S(=O)(=O)N3CCCCC3)ccc2N2CCCCC2)cc1 | -2% | 4µM*
COc1ccccc1C(=O)NCCc1nc2ccccc2n1C | ? | 10µM*
Cc1c(C)n(Cc2ccccc2)c2ccc(C(=O)N3CCN(c4ccccc4F)CC3)cc12 | -1% | ?
COc1ccc(NC(=O)Cn2c(=O)n(Cc3nc(-c4ccccc4)no3)c(=O)c3cc4c(cc32)OCO4)cc1Cl | -6% | ?
CCCCCC(=O)Nc1nc(C)c(-c2csc(Nc3ccccc3OC)n2)s1 | -2% | 13µM*
CCOCCCNC(=O)C(c1ccc(C)cc1)N(Cc1ccc2c(c1)OCO2)C(=O)c1ccc(NC(C)=O)cc1 (stereo not drawn) | -1% | ?
COc1ccccc1NC(c1ccc(Cl)cc1)c1nnc(-c2cccc(F)c2)o1 (stereo not drawn) | -6% | ?
Cc1ccc(Cn2ccc(NC(=O)c3cc(-c4ccc(Cl)c(Cl)c4)on3)n2)cc1 | -2% | -3%
Cc1ccc(NC(=O)Nc2nnc(Cc3ccc([N+](=O)[O-])cc3)s2)cc1 | 0% | -19%
